Experimental data reported in PubChem BioAssay AID624491 (Broad Institute, 2012).
Hit rate of the full screen: of about 1,800 compounds, about 1,400 (78%) were called active. Another 2% or so got no clear call; they are omitted.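 The calls were made as follows: active = fitted curve crossing a set activation limit at or below the highest valid dose tested; inconclusive = flat fit at 30 to 70% activation, or poor fit; inactive = the rest, including signal decreases.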 So high a share suggests a set chosen from earlier hits. Not all results are given here. Results with a measured potency or affinity are listed apart.

Assay: N-linked glycosylation inhibitors, luciferase reporter, dose response, D54 ERlucT cells, luminescence, cherry-picks (AID 624491);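 also: signal gain reflects blocked N-linked glycosylation of a luciferase reporter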
Settings: 24 h, 100% = twice neutral-control luminescence; series mostly up to 19.5 µM; activation (NLG inhibition): at the top concentration

Activation (NLG inhibition), inactive:
O=C(Nc1cccc(-c2nc3ncccc3o2)c1)c1sc2ccccc2c1Cl 0.539%
O=C(Nc1cccc2ncccc12)c1ccc([N+](=O)[O-])o1 -15.3%
C(=N\Nc1nc2ccccc2[nH]1)/c1ccc2ncccc2c1 818%
COc1ccc(/C=C/C(=O)c2ccccc2)cc1COc1ccccc1F 34.3%
CC1(C(=O)NCC2CC2)Cc2c(-c3cccc(C(F)(F)F)c3)ccnc2O1 (stereo unspecified) 52.2%
CC1(C(=O)NCC2CCOCC2)Cc2c(-c3cccc(C(F)(F)F)c3)ccnc2O1 (stereo unspecified) 63.4%
CC(=O)Nc1cccc(-c2ccnc3c2CC(C)(C(=O)NCc2cccc(Cl)c2)O3)c1 (stereo unspecified) 37.3%
Cc1nc(C)c(C(=O)N/N=C/c2c[nH]c3ccccc23)s1 48.2%
CCOc1ccc(C(C)=O)cc1COc1cccnc1[N+](=O)[O-] 40%
O=C(Oc1c(Cl)cc(Cl)c2cccnc12)c1ccco1 15.2%
COc1ccccc1NC(=O)c1ccc(-c2ccc(Br)cc2)o1 45.2%
Cc1ccc(OCCNC(=O)c2cccc(S(=O)(=O)NCc3ccccc3)c2)cc1 35%
CCCCn1c(SCC(=O)Nc2cc(C(F)(F)F)cc(C(F)(F)F)c2)nnc1C(CC)N(C)C (stereo unspecified) 17.5%
COc1ccc(Oc2ccc(/C=C/C(=O)c3cccc(OC)c3)cc2[N+](=O)[O-])cc1 -4.01%
Cc1cnc2cc(Cl)c(Cl)cc2n1 18.3%
CCOC(=O)C1=C(C)N=C2SC=C(C)N2C1c1ccc(OC)cc1 (stereo unspecified) 34%
COc1ccc(CCNC(=O)c2cc(-c3ccco3)on2)cc1OC 97.5%
O=C(/C=C/c1ccccc1Cl)c1ccc(O)cc1 4.1%
O=C(C=Cc1cccnc1)c1ccccc1 45.6% [at 5 µM]
O=C(/C=C/c1cccnc1)c1ccc(F)c(F)c1 -67.7%
CCOC(=O)c1[nH]c(C)c(C(=O)c2ccc(C)cc2)c1C 24.6%
